Compounds with a hit are over-represented: about 2.8% of the library has one in this group of screens.
Peg3 prom inh = Peg3 promoter activity inhibition. HeLa PEG-Prom luciferase reporter, luminescence, overnight. actives 1.7% (n = 360,000). inhibition, % at 20 µM;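 active means inhibition of at least 50% at 20 µM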
HIF-2a inh = blocks HIF-2a reporter activity. 786-0 RCC cells HIF-2a reporter, luciferase luminescence, overnight. actives 0.72% (n = 360,000). inhibition, % at 18.8 µM;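 active means inhibition of the luminescence signal of 40% or more relative to plate controls, in a single-dose primary screen at 18.75 µM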
CF NFkB block = blocks PAF-induced NF-kB reporter in cystic fibrosis cells; KKLEB NF-kB-GFP reporter, GFP fluorescence overnight; inhibition, % at 5 µM; actives 0.86% (n = 360,000);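 active means at least 50% inhibition at 5 µM, scaled per plate between neutral and stimulator controls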;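 further: PAF is a Pseudomonas aeruginosa culture filtrate used as stimulus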
B2AR ag = human beta-2 adrenergic receptor agonism by FAP | Am2.2-beta2AR cells, FAP receptor internalization, flow cytometry | response, % (no concentration beside the values) | actives 0.43% (n = 340,000) | AID 504454;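 active means response above a set limit, near 3 SD of response in nonfluorescent compounds, cut at about 42% in these data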
Target sequence (P07550 whole entry, looked up): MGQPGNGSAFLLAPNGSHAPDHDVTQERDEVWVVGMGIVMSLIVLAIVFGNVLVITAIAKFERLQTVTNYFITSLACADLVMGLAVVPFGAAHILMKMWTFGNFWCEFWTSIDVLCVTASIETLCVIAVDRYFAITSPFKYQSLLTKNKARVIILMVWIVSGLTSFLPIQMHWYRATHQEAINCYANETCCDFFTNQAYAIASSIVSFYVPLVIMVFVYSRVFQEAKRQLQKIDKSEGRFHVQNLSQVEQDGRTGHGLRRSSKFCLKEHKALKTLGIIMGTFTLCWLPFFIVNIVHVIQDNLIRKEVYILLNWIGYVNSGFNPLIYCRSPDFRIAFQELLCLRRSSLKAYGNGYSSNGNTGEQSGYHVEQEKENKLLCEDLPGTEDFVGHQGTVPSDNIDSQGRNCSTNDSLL
KKLEB cytotox = counter-screen for CF NF-kB inhibitors: cytotoxicity | actives 0.36% (n = 360,000) | AID 602141 | KKLEB CF airway cells viability, ATPlite luminescence, overnight; stronger effect = lower value; cells stimulated with P. aeruginosa culture filtrate | activity change (cytotoxicity), % at 5 µM;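 active means corrected activity change at or below -50% at 5 µM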
MITF TRPM1 inh = inhibitors of MITF-driven TRPM1 promoter in melanoma cells | SK-MEL-5 TRPM1 promoter luciferase, 24 h | inhibition, % at 12.5 µM | actives 0.83% (n = 330,000);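 active means mean inhibition across replicates of 60% or more, whatever share of single replicates reaches that level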
A number is an active result; - = inactive; . = no result given.

SMILES	Peg3 prom inh	HIF-2a inh	CF NFkB block	B2AR ag	KKLEB cytotox	MITF TRPM1 inh
COC(=O)c1cn(C(=O)OC)c2ccccc12	-	-	-	-	-	-
CCOC(=O)C1=C(COC(=O)c2ccc([N+](=O)[O-])s2)NC(=O)NC1C (stereo unspecified)	-	-	-	-	-	62
O=C(CCN1C(=O)/C(=C/c2ccc3c(c2)OCO3)SC1=S)Nc1ccc(C(=O)O)cc1	-	-	-	-	-	-
CCN(CC)CCNc1ccc(CO)c2sc3ccccc3c(=O)c12	58	43	-	-	-	-
Cc1ccc2c(CC(=O)Nc3ccc4nc(N5CCOCC5)sc4c3)coc2c1	-	-	-	.	-	.
CC(=O)N1C[C@H]2CON(C)[C@H]2C[C@H]1c1cccc(N2CCOCC2)c1	-	-	-	.	-	.
CCCCCCCCNC(C)C(O)c1ccc(SC(C)C)cc1 (stereo unspecified)	103.9	-	-	-	-	82.9
CN(Cc1ccccc1)C(=O)c1[nH]c(C(F)(F)F)nc1-c1ccccc1	-	-	-	.	-	.
CCCCN(C)c1c(C)nc2ccc(C(=O)N3CCN(C(C)=O)CC3)cn12	-	-	-	.	-	.
O=C(Nc1ccc(F)cc1)Nc1nnc(-c2ccncc2)s1	-	-	84.6	-	-	-
C/C(=N\N(Cc1ccccc1)c1ccccc1)c1ccncc1	-	-	58	-	-57	-
O=C1C=CC(=O)C(CNc2ccc(C(=O)OCc3ccccc3)cc2)=C1	72.3	-	68.2	-	-	65.9
CCOc1cc(NC(=S)NCC2CCCO2)c(OCC)cc1NC(=O)c1cccc(C)c1 (stereo unspecified)	-	-	-	46.8	-	-
COC(=O)c1cc(=O)n(Cc2ccc3c(c2)OCO3)c(=Nc2ccccc2)s1	-	-	-	-	-	.
Cc1cccc(NC(=O)CSc2nc(C)c(CC(=O)c3ccc(Br)cc3)c(C)c2C#N)c1C	71	-	-	-	-	76
O=C(N/N=C/c1ccccn1)c1[nH]c2ccc([N+](=O)[O-])cc2c1-c1ccccc1	54.6	-	-	-	-	-
CCN(CC)S(=O)(=O)c1cccc(C(=O)N/N=C/c2ccc([N+](=O)[O-])o2)c1	-	-	-	-	-	84.7
O=C(Nc1ccccc1N1CCOCC1)[C@@H]1O[C@H](CO)[C@H](O)[C@H](O)[C@H]1O	-	-	-	.	-	.
Cc1ccc(S(=O)(=O)N2[C@@H](c3cccc(Cl)c3)C(C(=O)OC(C)(C)C)=CC[C@H]2c2cccc(Cl)c2)cc1	-	-	-	.	-	.
CC1C/C(=C\c2cccnc2)C(=O)/C(=C/c2cccnc2)C1 (stereo unspecified)	107.3	93.0	104.8	-	-96.4	97.5
COc1ccc(-c2cc(CNc3nc(NC(C)C)nc4cc(-c5ccccc5)sc34)on2)cc1	78.0	-	-	.	-	.
O=C(N/N=C/c1ccc([N+](=O)[O-])cc1)c1cc2ccccc2o1	-	-	-	-	-	-
CCc1nonc1NC(=O)c1oc2ccc(F)cc2c1C	-	-	-	-	-	-
Cc1cccnc1C(NC(=O)C1CCN(Cc2cn(C)c3ccccc23)CC1)c1ccc(Cl)cc1 (stereo unspecified)	105	-	-	.	-	.
O=C(NC(Nc1ncc(S(=O)(=O)c2ccc([N+](=O)[O-])cc2)s1)(C(F)(F)F)C(F)(F)F)c1ccc(Cl)cc1	-	-	-	-	-55.2	-
SMILES	Peg3 prom inh	HIF-2a inh	CF NFkB block	B2AR ag	KKLEB cytotox	MITF TRPM1 inh
COc1ccc(C(=O)Nc2ccccc2C(N)=O)cc1	-	-	-	-	-	-
O=S1(=O)CCN(c2ccccc2CC(c2c[nH]c3ccccc23)c2c[nH]c3ccccc23)CC1	57.4	-	-	-	-	-
Nc1ccc2c(Cl)cc(Cl)cc2c1	-	-	-	.	-	.
O=C(Nc1cccc(Cl)c1)Nc1nnc(CSCCOc2ccc(Cl)cc2)s1	-	-	-	-	-	67
N=C1S/C(=C\c2ccc(-c3cccc(Cl)c3)o2)C(=O)N1c1nccs1	104	-	-	-	-	-
Cc1cc(C)nc(Nc2nc(C(N)Cc3ccc(C(F)(F)F)cc3)cs2)n1 (stereo unspecified)	102.3	-	-	.	-	.
CC(C)CCN1C(=O)CSCC1(C)C(=O)NC(C)C (stereo unspecified)	.	-	.	.	.	.
COC(=O)c1cc(=O)n(Cc2ccc3c(c2)OCO3)c(=Nc2ccc(F)cc2)s1	51	-	-	-	-	-
COc1ccccc1CNc1nc(Nc2cccc(-c3cnco3)c2)c2sccc2n1	91	-	-	.	-	.
CCOc1cc(CNC2CCCC2)cc(Cl)c1OCc1ccc(F)cc1	91	-	-	-	-	-
O=C(Nc1nnc([C@H]2C[C@H](O)[C@@H](CO)O2)s1)NC(c1ccccc1)c1ccccc1	-	-	-	.	-	.
Cc1ccccc1/C=N/Nc1ccnc2cc(Cl)ccc12	94	-	-	48	-	68
CC(C)[C@H](NC(=O)c1ccccc1Cl)C(=O)Nc1nc(-c2ccccn2)cs1	-	-	-	-	-	-
COc1ccccc1CNc1nc(NCc2ccc3occc3c2)c2sccc2n1	90	-	-	.	-	.
C[C@@H]1CN([C@@H](C)CO)C(=O)CCCn2nncc2CO[C@@H]1CN(C)S(=O)(=O)c1ccccc1C#N	-	-	-	.	-	.
O=C1CC(=C(c2ccccc2)c2ccccc2)C(=O)N1CCCCN1CCN(c2cccc(Cl)c2)CC1	50	-	-	-	-	-
COCCCn1[nH]c2c3c(ccc2c1=O)C(=O)c1ccccc1C3=O	-	-	-	-	-	61
Cc1nc(NC(=O)c2ccc(-c3cc4ccccc4oc3=O)cc2)ccc1Br	82	-	-	-	-	-
COc1cc(/C=C/C(=O)O)ccc1O	-	-	-	-	-	.
CCOC(=O)N1CCC(N2C(=O)c3ccccc3C2Nc2ccc3c(c2)OCCO3)CC1 (stereo unspecified)	-	-	-	-	-	71
Cc1cccnc1C(NC(=O)C1CCN(CCOc2ccc(Cl)cc2Cl)CC1)c1ccc(Cl)cc1 (stereo unspecified)	77	-	-	.	-	.
CC1=NNC(=O)/C1=C\c1cn(-c2ccccc2)nc1-c1ccc(Cl)cc1	78.8	87.2	-	107.5	-	-
O=C(c1ccccc1)c1sc(Nc2ccc3c(c2)OCO3)nc1-c1ccccc1	-	-	-	.	-	.
CC(C)CNC(=O)COC(=O)c1c2c(nc3ccccc13)/C(=C\c1cccs1)CC2	-	-	-	-	-	-
S=C(Nc1ccc(Cl)c(Cl)c1)NC1CCN(Cc2ccccc2)CC1	93	-	-	-	-	-
Cn1c(=O)c2cc(NC(=S)NC3CCCCC3)ccc2n1Cc1ccc(Cl)cc1	-	-	-	.	-	.
O=C(CN1CC(=O)Oc2ccccc21)OCC(=O)c1cccc(Br)c1	-	-	-	-	-	-

From PubChem BioAssay
